# Assay results as given in PubChem BioAssay (NCI).
# Compounds without any hit were thinned out: in the full panel of roughly 79,000, 15% have a hit. Unmarked numbers belong to inactive results. Active and inactive are the calls of the source. Rule as the data show it: active = growth inhibition above about 70%; inactive = the rest.
# Key:
# [1] = NCI Yeast Anticancer Drug Screen. Data for the rad50 strain (AID 155);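 also: 0% = growth of vehicle-only cultures of the same strain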; conditions: S. cerevisiae rad50 strain growth inhibition, active compounds read high
# Procedure, shortened: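 Growth of the mutant yeast was measured after compound exposure and referenced to vehicle-treated cultures.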
# [2] = NCI Yeast Anticancer Drug Screen. Data for the mec2-1 strain (AID 157); conditions: S. cerevisiae mec2-1 strain, active compounds read high
# Procedure, shortened: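 Growth inhibition is read against vehicle-treated controls after compound exposure of the mec2-1 yeast strain, which is defective in DNA damage repair or cell cycle control.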
# [3] = NCI Yeast Anticancer Drug Screen. Data for the sgs1 mgt1 strain (AID 161);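 also: 0% = growth of cultures given vehicle only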; conditions: S. cerevisiae sgs1 mgt1 strain, active compounds read high
# Procedure, shortened: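 Growth of a repair-deficient yeast mutant was monitored after compound treatment and expressed as inhibition relative to vehicle-treated cultures.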
# [4] = NCI Yeast Anticancer Drug Screen. Data for the cln2 rad14 strain (AID 165);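 also: 0% = growth equal to vehicle treated cultures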; conditions: S. cerevisiae cln2 rad14 strain, active compounds read high
# Procedure, shortened: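 Growth inhibition, relative to vehicle-treated controls, is the read-out. The test organism is a yeast strain with defined genetic alterations, cln2 rad14.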
# [5] = NCI Yeast Anticancer Drug Screen. Data for the bub3 strain (AID 167); conditions: S. cerevisiae bub3 mutant strain, active compounds read high
# Procedure, shortened: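 Whole-cell yeast assay. The mutant strain was incubated with compounds, and growth inhibition was determined by comparison with vehicle-treated cells.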
# [6] = NCI Yeast Anticancer Drug Screen. Data for the mlh1 rad18 strain (AID 175); conditions: S. cerevisiae mlh1 rad18 strain growth inhibition, active compounds read high
# Procedure, shortened: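 Cells of a genetically altered yeast strain, deficient in DNA damage repair, were treated with compound. Their growth was then compared with that of vehicle-treated cultures to give inhibition.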
# [7] = at 5.0 µM (retest, dose inferred, filed as 0.5)
# [8] = at 50.0 µM (retest, dose inferred, filed as 5.0)
SMILES,"growth inhibition [1, 7]","growth inhibition [1, 8]",growth inhibition ([1]; at 50.0 µM),"growth inhibition [2, 7]","growth inhibition [2, 8]",growth inhibition ([2]; at 50.0 µM),"growth inhibition [3, 7]","growth inhibition [3, 8]",growth inhibition ([3]; at 50.0 µM),"growth inhibition [4, 7]","growth inhibition [4, 8]",growth inhibition ([4]; at 50.0 µM),"growth inhibition [5, 7]","growth inhibition [5, 8]",growth inhibition ([5]; at 50.0 µM),"growth inhibition [6, 7]","growth inhibition [6, 8]",growth inhibition ([6]; at 50.0 µM)
N#CCCN(C(=S)Nc1cccc(C(F)(F)F)c1)C1CCCCC1,-1%,69%,75.3% (active),3%,87% (active),75% (active),-1%,87% (active),82.4% (active),-1%,46%,41.1%,1%,81% (active),76.2% (active),1%,89% (active),61.2%
O=C1c2ccccc2-c2cc(S)c([N+](=O)[O-])cc21,-10%,12%,9.15%,-9%,10%,18.5%,-1%,12%,36.8%,1%,2%,21%,4%,14%,9.45%,-6%,4%,18.5%
OC(COc1ccc(Cl)cc1)COc1ccc(Cl)cc1,0%,92% (active),98.4% (active),-3%,91% (active),99.4% (active),-3%,86% (active),99.4% (active),-19%,86% (active),99% (active),-8%,92% (active),99.5% (active),0%,93% (active),99.3% (active)
CC(C)c1ccc(O)c(O)c(=O)c1,14%,89% (active),92.8% (active),9%,63%,94.7% (active),70% (active),44%,93.8% (active),18%,26%,91.7% (active),7%,79% (active),93.1% (active),41%,64%,92.7% (active)
